Rows were chosen to be rich in hits. Some 0.84% of all compounds tested hit in one or more screens of this group.
TR-FRET SRC-2 ct – counter-screen for PPARgamma SRC-2 recruitment agonists: TR-FRET artefact; hit rate 0.4% among 200,000; AID 1049; hits give high values; TR-FRET ratio at 8 µM
SRC3 TRFRET art – flags TR-FRET format artefacts in PPARgamma SRC-3 recruitment agonist screen; hit rate 0.39% among 99,000; TR-FRET artefact counter-screen, PPARgamma/SRC-3 format; hits give high values; TR-FRET ratio at 8 µM
PPARg SRC2 recr – agonists of SRC-2 recruitment by human PPARgamma; P37231; PPARgamma LBD-SRC-2 recruitment, biochemical; activation, % at 8 µM; hit rate 0.34% among 200,000; AID 1032; in the data active means activation above about 22%;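 further: 0% = vehicle and 100% = reference agonist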
Target sequence (P37231 whole entry, looked up, the tested form may be a part): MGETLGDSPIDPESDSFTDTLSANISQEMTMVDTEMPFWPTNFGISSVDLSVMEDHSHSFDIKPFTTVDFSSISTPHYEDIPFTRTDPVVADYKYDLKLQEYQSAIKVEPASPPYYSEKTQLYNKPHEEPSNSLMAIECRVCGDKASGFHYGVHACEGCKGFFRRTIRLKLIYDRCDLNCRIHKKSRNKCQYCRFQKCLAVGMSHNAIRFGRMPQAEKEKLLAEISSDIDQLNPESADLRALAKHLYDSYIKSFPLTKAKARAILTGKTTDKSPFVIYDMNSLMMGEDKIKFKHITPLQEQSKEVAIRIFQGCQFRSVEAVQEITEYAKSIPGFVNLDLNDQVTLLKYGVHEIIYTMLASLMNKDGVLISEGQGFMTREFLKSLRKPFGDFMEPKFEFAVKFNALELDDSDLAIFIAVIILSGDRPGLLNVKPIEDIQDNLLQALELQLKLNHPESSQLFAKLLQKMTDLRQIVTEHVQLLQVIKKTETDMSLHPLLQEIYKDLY
PPARg SRC3 recr – PPARgamma-driven SRC-3 recruitment agonism; P37231; biochemical PPARgamma/SRC-3 coactivator recruitment assay; activation, % at 8 µM; hit rate 0.26% among 200,000; in the data active means activation above about 23%;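 further: 0% = DMSO and 100% = reference agonist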
SRC1 TRFRET art – counter-screen for PPARgamma SRC-1 recruitment agonists: TR-FRET artefact | AID 1051 | TR-FRET detection artefact counter-screen, emission ratio; hits give high values | hit rate 0.34% among 99,000 | TR-FRET ratio at 8 µM; in the data active means TR-FRET ratio above about 2300
PPARg SRC1 recr – agonists of human PPARgamma SRC-1 coactivator recruitment; PPARgamma-SRC-1 coactivator recruitment biochemical assay; hit rate 0.41% among 200,000; AID 631; activation, % at 8 µM; P37231; in the data active means activation above about 19%;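 further: 0% = DMSO and 100% = reference agonist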
* = called active by the depositor; . = no result shown. Unless noted, no stated cut-off is given here; in the data, active means TR-FRET ratio above about 2000; inactive means the rest.

SMILES	TR-FRET SRC-2 ct	SRC3 TRFRET art	PPARg SRC2 recr	PPARg SRC3 recr	SRC1 TRFRET art	PPARg SRC1 recr
CC1(C)Cc2c(C#N)c(SCC(=O)c3ccccc3)nc(N3CCOCC3)c2CS1	2038*	.	7	2	.	8
Cc1occc1C(=O)N/N=C/c1ccc(Br)s1	1634	1760	6	7	1992	22*
CCN(CC)c1ccc(NC(=O)c2ccccc2)cc1S(=O)(=O)Nc1ccccc1OC	1639	2080*	-5	3	2017	6
CCN1CCC2(CC1)N=C(c1ccc(F)cc1)C(=S)N2	1979*	1803	14	3	1797	6
O=[N+]([O-])c1ccc(O)c(-c2nc(-c3ccccc3)c(-c3cccs3)[nH]2)c1	1532	.	14	22	.	-1
Cc1ccccc1-n1c(-c2ccco2)n[nH]c1=S	1756	1585	27*	7	1909	8
CCCC(=O)NCc1ccc2c(c1)cc(C)n2C	1636	.	-2	-1	.	9
CCN1/C(=N\N)c2cccc3cccc1c23	1766	1615	12	3	1918	5
CC1CC(C)CN(CC(=O)N2CCOCC2)C1 (stereo unspecified)	1736	1660	5	-2	1530	5
c1ccc(CSc2ncnc3c2oc2ccccc23)cc1	2898*	.	62*	84*	.	59*
Cc1nc2ccc(NC(=O)CCS(=O)(=O)c3ccccc3)cc2s1	1460	1750	-3	-3	1719	5
COC(=O)c1cccc(NC(=O)/C=C/c2cccc([N+](=O)[O-])c2)c1	1465	.	0	-4	.	-4
O=C(N/N=C/C=C\c1ccccc1[N+](=O)[O-])c1ccco1	1978*	1595	3	6	1928	14
Cn1c(N)c(C(=O)c2ccc(Cl)cc2)c(=O)n(C)c1=O	1575	1739	11	3	1960	-2
COc1ccc(N2CCC(CNC(=O)Nc3ccccc3)C2)cc1 (stereo unspecified)	1624	.	24*	8	.	6
CCCCOC(=O)CCNc1n[nH]c(=O)[nH]c1=O	1395	1615	-1	-4	1708	1
Cc1ccc2nc(-c3ccc(SCC(=O)O)nc3)[nH]c2c1	1849	.	7	12	.	11
CCC(C)NC(=O)Cn1c(=O)n(CCCC(=O)NCc2ccccc2Cl)c(=O)c2ccccc21 (stereo unspecified)	1629	.	22*	5	.	-2
O=C(COc1ccc2ccccc2c1)Nc1ccc(S(=O)(=O)N2CCCCCC2)cc1	2073*	.	18	0	.	3
O=C(NCc1ccco1)c1c2c(nc3ccccc13)CCC2	1431	1542	2	-4	1760	6
O=C(CC1CCCC1)Nc1ccc2c(c1)CCC2	1871	.	57*	13	.	8
Nc1ccc(-c2cn3cccnc3n2)cc1	1474	2118*	9	12	1719	1
NC(N)=N/N=C/c1cccc(Cl)c1Cl	1564	1467	3	-2	1632	-2
Cc1cccc2nc(CSc3nc4cc([N+](=O)[O-])ccc4s3)cn12	1575	1391	18	2	1897	-2
Cn1cccc1CC(=O)N/N=C/C(Cl)=C/c1ccccc1	1579	1886	-1	7	2381*	4
SMILES	TR-FRET SRC-2 ct	SRC3 TRFRET art	PPARg SRC2 recr	PPARg SRC3 recr	SRC1 TRFRET art	PPARg SRC1 recr
CCn1cc(C(=O)N2CCCC2)c(=O)c2cc(S(=O)(=O)N3CCOCC3)ccc21	1396	.	6	0	.	0
CC(=O)c1cccc(NC(=O)c2cc3ccccn3n2)c1	1832	.	24*	4	.	6
Cc1cc2ccccc2n1CCNC(=O)c1ccccc1	1939	.	7	7	.	3
CCCCn1c(NC(=O)c2ccccc2Cl)c(C#N)c2nc3ccccc3nc21	1951	.	22	23	.	13
O=C(CSc1nc2nc3c(cc2c(=O)n1-c1ccccc1)CCCC3)Nc1cccc2ccccc12	2372*	2727*	12	-2	2437*	3
O=C(CSc1ccc2nnc(-c3ccc(Cl)cc3)n2n1)N1CCCc2ccccc21	3594*	1869	46*	0	1993	-1
COC(=O)c1ccc(N2CCN(C)CC2)c(NC(=O)c2cc3ccccc3o2)c1	1388	.	-7	-8	.	-3
Cc1ccc(N2C(=O)CSC2c2cccs2)cc1 (stereo unspecified)	1646	.	5	12	.	-3
COC(=O)c1ccc(NC(=O)CSc2ccccc2)cc1	1612	1619	-5	5	1964	2
COc1ccc(C2Nc3ccccc3C(=O)N2c2ccccc2)cc1CSc1ccccn1 (stereo unspecified)	1815	2243*	-9	3	1840	-4
CCN1CCCC1CNC(=O)c1cc2c(-c3ccc(Cl)cc3)nn(C)c2s1 (stereo unspecified)	1719	.	4	0	.	22*
c1csc(Cc2nn3c(-c4n[nH]c5c4CCC5)nnc3s2)c1	1742	.	2	3	.	20*
COC(=O)c1ccc2c(c1)SC1=C(CCCC1=O)N2	2074*	.	13	17	.	12
COC(=O)c1ccccc1NC(=S)N(Cc1ccc2c(c1)OCO2)Cc1cc2ccc(OC)cc2[nH]c1=O	1721	2123*	13	-1	1854	-5
Cc1cccn2c(=O)c3cc(C(=O)NCC4CCCO4)c(=N)n(Cc4cccnc4)c3nc12 (stereo unspecified)	1761	1472	4	2	2542*	17
CC(=O)c1ccc(-n2c(SCC(=O)c3c[nH]c4ccccc34)nc3ccccc3c2=O)cc1	1706	2096*	11	5	2168	4
CC12CCC(C(=O)N3CCC(Cc4ccccc4)CC3)(C(=O)C1=O)C2(C)C (stereo unspecified)	1418	1468	1	4	1885	4
O=C(Nc1nc(-c2ccc3c(c2)OCCO3)cs1)c1ccc(S(=O)(=O)N2CCCCC2)cc1	1917	.	17	9	.	6
CCCCCOc1ccc(C(=O)NCC(=O)NCC(=O)OCC)cc1	1462	.	0	8	.	0
CCCCSc1nc(O)cc(=O)n1CC	1577	1549	0	-4	1628	3
Cc1nnc(SCCOc2ccccc2)s1	1498	1696	7	0	1738	7
Cc1ccc2cc(C#N)c(NCc3ccccc3)nc2c1	1722	2317*	17	18	2504*	19
O=C(COc1ccccc1-c1ccccc1)NCc1ccco1	1456	1556	3	-5	4796*	54*
COc1ccc(CN(Cc2cccnc2)C(=S)NCCc2ccccc2)cc1OC	1522	.	1	2	.	-7

Screening data: PubChem BioAssay, The Scripps Research Institute Molecular Screening Center
